Compounds with a hit are over-represented: about 2.3% of the library has one in this group of screens.
M1 ag = activates human CHRM1 receptor. CHO-K1 hM1, Fluo-8 calcium fluorescence, agonist mode; 0% DMSO, 100% acetylcholine EC100. AID 588814. 0.33% of 360,000 active. activation, % at 3 µM;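 active = activation above the run's mean compound activation plus 3 SD, cut at about 16% in these data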;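 note: peak over basal fluorescence ratio within a 140 s kinetic read after compound addition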
Target sequence (P11229 whole entry, looked up): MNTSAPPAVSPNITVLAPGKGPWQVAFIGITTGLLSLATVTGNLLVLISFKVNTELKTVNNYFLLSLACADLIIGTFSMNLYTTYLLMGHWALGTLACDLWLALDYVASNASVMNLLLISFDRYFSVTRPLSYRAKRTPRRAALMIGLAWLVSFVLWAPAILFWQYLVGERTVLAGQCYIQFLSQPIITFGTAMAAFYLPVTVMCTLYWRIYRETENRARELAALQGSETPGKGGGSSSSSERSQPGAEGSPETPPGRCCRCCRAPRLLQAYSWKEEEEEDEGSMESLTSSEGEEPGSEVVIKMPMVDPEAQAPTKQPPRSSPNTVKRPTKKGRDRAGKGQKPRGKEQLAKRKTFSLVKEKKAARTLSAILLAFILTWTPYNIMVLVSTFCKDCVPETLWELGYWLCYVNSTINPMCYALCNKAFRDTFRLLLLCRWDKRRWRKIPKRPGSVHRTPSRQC
CHO-K1 Ca PAM = nonselective activator or artifact in parental CHO-K1 calcium assay; ATP EC20, Fluo-8 calcium fluorescence; 0% at ATP EC20, 100% at ATP max; 0.02% of 360,000 active; activation, % at 3 µM;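 active = activation above the run cutoff, the mean activation of all test compounds plus 3 SD, cut at about 40% in these data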;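 note: peak over basal fluorescence ratio in a 140 s read after ATP addition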
CHO-K1 Ca ag = nonselective activator or artifact in parental CHO-K1 cells | Fluo-8 calcium fluorescence; scaled to maximal ATP response, vehicle zero | activation, % at 3 µM | 0.48% of 360,000 active | AID 602248; in the data active = activation above about 15%;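 note: untransfected CHO-K1 host cells lacking M1 receptor as counterscreen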
CHO-K1 Ca antag = counter-screen for M1 antagonists: effect in parental CHO-K1 cells; ATP-induced calcium, Fluo-8 fluorescence; inhibition, % at 3 µM; 0.6% of 360,000 active; AID 602250;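 active = inhibition above a per-plate cutoff, the plate's mean sample inhibition plus 3 SD, cut at about 24% in these data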;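 note: 0% = DMSO plus EC80 ATP and 100% = DMSO alone without ATP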
CHRM1 PAM = positive allosteric modulators of human M1 muscarinic receptor; P11229; CHO-K1 hM1, Fluo-8 calcium fluorescence, ACh EC20; 0% = ACh EC20, 100% = maximal ACh; activation, % at 3 µM; 0.088% of 360,000 active; in the data active = activation above about 19%, passing the limit was not always enough
M1 antag = antagonists of human M1 muscarinic receptor | P11229 | CHO-K1 hM1, Fluo-8 calcium fluorescence, ACh EC80 antagonist | inhibition, % at 3 µM | 1.3% of 360,000 active | AID 588852;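 active = percent inhibition above its own plate's cutoff, namely the mean of that plate's compound wells plus 3 SD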;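 note: peak over basal fluorescence ratio during 140 s after agonist addition; 0% = ACh EC80 plus DMSO and 100% = DMSO alone without agonist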
Numbers without * were called inactive; . = not tested or not shown.

SMILES	M1 ag	CHO-K1 Ca PAM	CHO-K1 Ca ag	CHO-K1 Ca antag	CHRM1 PAM	M1 antag
O=C(NCc1ccccc1Cl)[C@H]1CCCN1C(=O)[C@H]1CCCN1C(=O)c1ccccc1	.	18.8	2.4	-17.8	.	.
CCOc1ccc(-c2cc(C(=O)NC3CCCCC3)[nH]n2)c(C)c1	-6.3	2.7	0.1	-0.3	6.2	-16.2
Cc1cccc(C)c1NC(=O)C(c1ccccc1)N1CCN(c2ccc(C(F)(F)F)cn2)CC1 (centres undefined)	-4.0	16.3	0.5	-11.4	-10.7	7.8
CN(c1ccccc1)S(=O)(=O)c1ccc(NC(=O)c2ccccc2)cc1	-3.2	-8.7	2.1	7.9	-8.9	12.8
NC(=O)c1ccsc1NC(=O)COC(=O)Cc1ccc(F)cc1	5.7	-8.0	17.1*	14.0	-9.4	10.2
CC(=O)Nc1ccc(C(=O)OCC(=O)N(c2ccccc2)C2CCS(=O)(=O)C2)cc1 (centres undefined)	0.4	6.1	0.4	2.0	-8.3	26.3
Cc1c(O)ccc2c(-c3ccccc3)cc(=O)oc12	1.1	10.2	9.5	17.1	-11.2	7.6
N#CCc1c(C#N)c(N)nc(N2CCN(C=O)CC2)c1C#N	-4.7	-8.0	-0.2	24.5*	-11.1	6.5
CC12CCC(C(=O)NNC(=O)c3ccccc3)(OC1=O)C2(C)C (centres undefined)	-3.3	-20.3	-0.4	17.6	4.8	-5.6
CCCCOc1ccc(Br)cc1CSC(=N)N	-1.2	-14.8	6.8	33.6*	-18.1	26.3*
Clc1ccccc1-c1nnc2n1CCCCC2	-5.1	-1.9	0.1	-9.4	17.6	-20.2
CC(C)(C)NS(=O)(=O)c1ccc2nc(NC(=O)c3ccc(N4C(=O)CCC4=O)cc3)sc2c1	1.6	7.3	15.1*	3.0	6.1	-4.4
Cc1ccc(N2C(=O)CC(NNc3nc4ccccc4s3)C2=O)cc1 (centres undefined)	-5.4	15.3	16.7*	10.9	4.7	3.2
CC(C)[C@H]1COCCS(=O)(=O)N1Cc1ccccc1-c1cccc(Cl)c1	-9.9	4.7	0.3	10.8	-1.0	-12.3
Cc1c(C(C)C)c(=O)n(-c2ccc(S(=O)(=O)NCc3ccccc3)cc2)n1C	-6.4	-11.5	8.4	24.5*	-19.8	34.0*
CCN(CC)S(=O)(=O)c1ccc2c(c1)nc(CCC(=O)Nc1ccccc1Cc1ccccc1)n2CC	-7.9	-0.8	2.3	-24.4	-7.7	11.3
COc1cc([N+](=O)[O-])cc(/C=C2/SC(=S)N(Cc3ccccc3)C2=O)c1O	38.1*	-5.7	36.8*	40.3*	-14.0	51.2*
CC(C)N1CCC(N2CCN(Cc3ccc(-c4ccc(Cl)cc4)o3)CC2CCO)CC1 (centres undefined)	-4.0	9.7	3.9	-5.6	-5.2	13.2
CCC(=O)N1N=C(c2cccs2)CC1c1ccco1 (centres undefined)	-10.9	0.7	-0.8	10.9	3.9	-1.7
CN(CC(=O)Nc1c(Cl)cccc1Cl)C(=O)c1cc(-c2cccs2)nn1-c1ccccc1	-5.9	-5.6	1.1	4.4	-7.8	12.5
COc1cc2c(cc1OC)CN(c1nc(CN3CCCCC3)nc3sc4c(c13)CCCC4)CC2	-11.5	24.6	20.1*	-3.2	-3.8	7.9
O=C(c1ccccc1)c1nn(-c2ccc(Cl)cc2)c(=O)cc1C(F)(F)F	-4.6	4.9	19.1*	5.5	-19.8	22.6
CN(C)C(CNc1ncnc2sc3c(c12)CCCCC3)c1ccco1 (centres undefined)	-7.5	12.2	0.1	-5.7	-15.1	16.6
CCNC(=S)NC1CC2CCCC(C1)N2Cc1ccc(C)cc1 (centres undefined)	-8.1	11.2	1.4	-4.7	-29.3	68.7*
COc1ccc(-c2nn(-c3ccccc3)cc2/C=N/NC(=O)c2ccc(Br)o2)cc1	3.7	10.1	3.3	-9.2	-17.1	43.9*
SMILES	M1 ag	CHO-K1 Ca PAM	CHO-K1 Ca ag	CHO-K1 Ca antag	CHRM1 PAM	M1 antag
Cc1nc2sc3c(c2c(=N)n1N)CC(C)(C)OC3	-5.8	14.7	2.9	-10.2	-1.2	8.8
O=C(O)c1ccc(N(c2ccccc2)c2ccccc2)cc1	-5.2	22.7	1.3	-6.5	5.8	-12.8
CC(C)NC(=O)c1ccc2c(c1)N(CC(=O)N1CCCCC1)C(=O)C(C)(C)O2	-3.0	8.5	1.3	-13.2	9.4	-14.0
COc1ccc(N(CC(=O)Nc2ccc(F)c(Cl)c2)S(=O)(=O)c2c(C)noc2C)cc1	-1.4	-6.2	0.0	25.8*	3.6	0.0
O=C(Nc1cccc(NC(=O)c2ccccc2Cl)c1)c1ccc(F)cc1	0.0	-30.3	4.2	24.8*	3.2	-1.1
CSc1nc(Cc2ccccc2)nc2ccccc12	-5.6	-5.1	-0.7	24.0*	-2.0	9.8
COCc1c(C(=O)OCC(=O)N2CCCC2=O)oc2ccccc12	-2.2	8.0	0.1	-0.1	19.2	-17.5
CCN(CC)CC#CCC(O)(c1ccccc1)C1CCCC1 (centres undefined)	-12.7	10.1	0.9	-11.3	-35.3	102.2*
CN(C)CCCN=C(NO)c1ccc(Cl)cc1Cl	49.9*	-26.4	-0.4	14.9	-5.8	7.7
CN(C)CCCNC(=O)N1c2ccccc2Sc2ccccc21	-10.8	12.1	0.1	-8.0	-28.2	100.3*
O=C(O)CCC(=O)N1CCc2cc(S(=O)(=O)NCCc3ccc(Cl)cc3)ccc21	-0.4	12.2	2.0	-14.6	14.2	-20.9
Cn1cc(C(=O)c2ccc(Cl)cc2)cc1-c1nc2ccccc2n1C	0.4	-0.1	9.1	3.1	-14.5	23.7*
O=C(CNC(=O)c1ccccc1)OC1CCCCC1	-4.8	15.7	0.1	-7.6	11.4	-11.2
OC1(c2cccc(C(F)(F)F)c2)CCN(c2ncnc3c2[nH]c2ccccc23)CC1	-0.6	-2.0	-0.2	25.4*	-1.0	14.9
CN(C)C(CNC(=O)c1cc(S(=O)(=O)N(C)Cc2ccccc2)ccc1Cl)c1ccco1 (centres undefined)	-1.0	-7.9	10.7	16.7	-12.6	31.3*
O=[N+]([O-])c1ccc(N2CCN(C(=S)NCc3ccc(Cl)cc3)CC2)cc1	-0.5	-9.4	9.0	22.2	-10.1	37.2*
NCCc1nnc(SCc2ccc(F)cc2)o1	-4.6	15.3	0.9	-3.9	7.8	1.1
CCc1nnc(NC(=O)C2CCCN2C(=O)Nc2ccccc2)s1 (centres undefined)	-5.5	14.4	20.5*	-0.8	12.1	-12.7
